Assay results published in the supplement of paper PMC6555819.

test system: FXR:RXRa (NR concentration 270 nM, RXRa partner concentration 90 nM); test: PBM binding z-score (relative to random genomic background probes); higher = stronger binding; sequences stand for … in GC…GCGATTGACAGCGTAGAATGAAGG
Method in brief: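 Binding z-scores take random background probes as their reference. They come from custom Agilent 4×180K protein-binding microarrays incubated 1 h with ligand-free nuclear receptor dimers, with antibodies against each partner (one per run) detecting binding. Scanned fluorescence was regression-normalized.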

Sequence	PBM binding z-score
ATCTCTAGGTGAAGTTCAGTGAAAGATCGATAGA	0.465
CCGACTGGGGCAGAAAGTTTACCATACCATCCGG	-0.706
ACAGACAGGTGATGAAGGTAACTAAGGCTATCAT	-0.0463
GCATGTAGATCAAGGTTAAGAAAGACTAAGCTAA	0.0428
TCTTGTAGATCAACAGGAGGTCAAGAAAGATCGA	2.21
CTTGCTAGGTCAATGGTCAGCTAAAGCAGCTCGC	2.93
TCGAGTAGGTTCGTCGGGGCATTCAGCCAACATA	0.282
ATCTCTGGGTAACAAGTTCAGTGAAAGAGAGGAC	0.503
TAGCCCAGGTCAGATCGGGCCAGTATACGCTATA	2.34
TGTCAAAGTTCAATGGTAACGTAAGTATCCACAC	5.2
CGAACGAGGGCATGAGTTGATAGCAAATGCCGAT	0.545
CGTCCAAGGTCATAGGAGGTCAGGGAAGACAGAT	7.91
GCTGCTTGGTCAACTGATGGTCAGCTAAAGCTCG	-0.663
ATCTCTAGGAAACCAAGTTCAGTGAATGCCGAAC	0.256
CCTGCTAGGTCATGGTCATCTAATCTACAGTATG	3.56
TAGCCTATGTCATTGGGCCAGTATAGTACGCATC	-0.278
CGAACTAGGTCAGAACAGGACACTGAAGGATGAT	1.48
GCTCGGAGGACAAGGTCAGATCTTTGTCCGTAGA	2.14
AGAATGAGGTTATTACGATCAGGGAATTGCGGTC	2.01
TCATATACGTAAAAGGTGAAAGTCGGTGTGGTAA	1.58

Sequence	PBM binding z-score
CCTAGTGGGCCACGAAAGGTCATTGATTCAGTGA	3.59
TCTTGTAGTTCAATAGAGGTTAAGAAAGTGCGCT	2.33
ACAGACAGGTGATAAAGGTAACTCAGGCTATCAT	-0.11
CCTACTGGGTCATCAGGTCATTGATATCAACGTT	4.46
TCATCTAGGTAAAAGGTGAAAGTCGGTGTGGTAA	1.68
CAGCCTAGGTCAGGCCCAGTATAGGAGGAACGTT	1.06
AATACAGGGTCATCGTAAGCCAGAGTACGCACAG	7.41
CCTACTGGGCCACGAACGGTCATTGATTCAGTGA	0.0231
GCGACTTGGGCAAAGCAGGTTACCATAAGGTTGG	-0.371
TCTAGTAGGTTAGTCGGGGCATTCAGCCAACATA	0.874
AGAACGAGGGCACGCTCAGTTGATAGCAGAGTAG	0.582
CGTACTAGGTCATTGACAGGACAGTGAATAGTAA	4.65
ATCGAAAGGTCGAGGTGAGCATAGAGAAAGGGAA	4.16
TCATATAGGTAAAGGTGCAAGTCGAACGATATGA	0.551
TCTAGTTGGTCACGGAGGTCACTCACGACGGGTA	2.52
GCGACTGGGGCATAAGCAGGTTACCATAACTTAA	-0.0719
AATACAGGCTCATCGTAGGCCAGAGTACGCACAG	-0.253
CGTACAAGGTCAGCAGGTCAGTGAAAGCGACGTG	6.31
ACAGACAGGTGAGTGAAGGGAACTCAGCTGGACG	0.599
CCTACTGGGCCAAAAAGGTCCTTGATGCCGATAA	-0.386
